Source: PubChem BioAssay (NCI)
Several values for one entry are separate records, joined by “and”; a condition that tells them apart may be missing. Identical values can stand only once. The panel holds about 79,000 compounds, 15% with a hit somewhere; the sample as a whole holds those more often. A structure can be active in one record and inactive in another. Activity calls are given as the source filed them. Cut-off read from the data, not from the text of the source: active = growth inhibition above about 70%; inactive = the rest.

Assays:
[1] = NCI Yeast Anticancer Drug Screen. Data for the rad50 strain (AID 155);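 note: 0% = growth of vehicle-only cultures of the same strain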; conditions: S. cerevisiae rad50 strain growth inhibition, stronger effect = higher value
In short: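 Cells are treated with compound, grown, and their growth is then scored against vehicle-only cultures of the same repair-deficient yeast strain.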

[2] = NCI Yeast Anticancer Drug Screen. Data for the mec2-1 strain (AID 157); conditions: S. cerevisiae mec2-1 strain, stronger effect = higher value
In short: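 Readout is yeast growth inhibition, normalised to vehicle-treated controls, in the mec2-1 strain exposed to compound.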

[3] = NCI Yeast Anticancer Drug Screen. Data for the sgs1 mgt1 strain (AID 161);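 note: 0% = growth of cultures given vehicle only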; conditions: S. cerevisiae sgs1 mgt1 strain, stronger effect = higher value
In short: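 Percent growth inhibition was derived by comparing compound-exposed mutant yeast with vehicle-exposed cultures. The strain carries alterations in DNA damage repair.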

[4] = NCI Yeast Anticancer Drug Screen. Data for the cln2 rad14 strain (AID 165);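 note: 0% = growth equal to vehicle treated cultures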; conditions: S. cerevisiae cln2 rad14 strain, stronger effect = higher value
In short: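 Relative to vehicle controls, growth inhibition of compound-treated cln2 rad14 yeast was recorded.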

[5] = NCI Yeast Anticancer Drug Screen. Data for the bub3 strain (AID 167); conditions: S. cerevisiae bub3 mutant strain, stronger effect = higher value
In short: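 Part of a panel of yeast mutants defective in DNA damage repair or cell cycle regulation. Each strain is grown with compound, and inhibition is calculated relative to solvent-treated cultures.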

[6] = NCI Yeast Anticancer Drug Screen. Data for the mlh1 rad18 strain (AID 175); conditions: S. cerevisiae mlh1 rad18 strain growth inhibition, stronger effect = higher value
In short: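 Test agents were incubated with a yeast strain of defined genotype (DNA damage repair defect). Inhibition of growth was derived by comparison with vehicle-exposed cultures.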

[7] = at 5.0 µM (retest, dose inferred, filed as 0.5)
[8] = at 50.0 µM (retest, dose inferred, filed as 5.0)

Row | Compound | growth inhibition [1, 7] | growth inhibition [1, 8] | growth inhibition ([1]; at 50.0 µM) | growth inhibition [2, 7] | growth inhibition [2, 8] | growth inhibition ([2]; at 50.0 µM) | growth inhibition [3, 7] | growth inhibition [3, 8] | growth inhibition ([3]; at 50.0 µM) | growth inhibition [4, 7] | growth inhibition [4, 8] | growth inhibition ([4]; at 50.0 µM) | growth inhibition [5, 7] | growth inhibition [5, 8] | growth inhibition ([5]; at 50.0 µM) | growth inhibition [6, 7] | growth inhibition [6, 8] | growth inhibition ([6]; at 50.0 µM)
1 | CC(C)=CCC(O)C1=CC(=O)c2c(O)ccc(O)c2C1=O (stereo not given) | 44% (inactive) | 59% (inactive) | 9.15% (inactive) and 87.9% (active) and 4.05% (inactive) | 46% (inactive) | 66% (inactive) | 15.9% (inactive) and 90.7% (active) and 54.8% (inactive) | 43% (inactive) | 92% (active) | 12.4% (inactive) and 91.5% (active) and 30.6% (inactive) | 59% (inactive) | 94% (active) | 16.1% (inactive) and 89.1% (active) and 33.1% (inactive) | 62% (inactive) | 87% (active) | 22.6% (inactive) and 88% (active) and 36.5% (inactive) | 43% (inactive) | 60% (inactive) | 26.6% (inactive) and 85.2% (active) and 9.65% (inactive)
2 | CC(=O)OC(c1ccccc1)c1ccc(Cl)cc1 (stereo not given) | 3% (inactive) | 0% (inactive) | -11% (inactive) | 7% (inactive) | 6% (inactive) | 42.2% (inactive) | 4% (inactive) | 8% (inactive) | -0.4% (inactive) | 4% (inactive) | -14% (inactive) | -1.9% (inactive) | 6% (inactive) | 8% (inactive) | -5.65% (inactive) | 1% (inactive) | -1% (inactive) | 2.9% (inactive)
3 | Cc1noc(-c2ccc([N+](=O)[O-])o2)n1 | 6% (inactive) | 85% (active) | 93.5% (active) | -1% (inactive) | 82% (active) | 52.1% (inactive) | 5% (inactive) | 87% (active) | 74.6% (active) | -6% (inactive) | 57% (inactive) | 57.9% (inactive) | 2% (inactive) | 80% (active) | 63.9% (inactive) | 24% (inactive) | 94% (active) | 87.8% (active)
4 | CCCCCCCCCCCC[N+](C)(C)Cc1ccccc1 | 58% (inactive) and 95% (active) | 99% (active) and 98% (active) | 85.7% (active) and 97.7% (active) | 75% (active) and 93% (active) | 100% (active) and 98% (active) | 99.8% (active) and 98.3% (active) | 91% (active) and 99% (active) | 100% (active) and 98% (active) | 98% (active) and 99.4% (active) | 56% (inactive) and 88% (active) | 99% (active) and 97% (active) | 99.4% (active) and 98% (active) | 57% (inactive) and 92% (active) | 100% (active) and 98% (active) | 99.5% (active) and 99.3% (active) | 81% (active) and 96% (active) | 99% (active) and 98% (active) | 99.7% (active) and 98.5% (active)
5 | CC[N+](CC)=c1ccc2nc3c(cc(N)c4ccccc43)oc-2c1 | -8% (inactive) | 42% (inactive) | 71.5% (active) and -20.9% (inactive) | -1% (inactive) | 39% (inactive) | 52.5% (inactive) and -17.7% (inactive) | -9% (inactive) | 42% (inactive) | 38.1% (inactive) | -14% (inactive) | 7% (inactive) | 38% (inactive) | -4% (inactive) | 19% (inactive) | 63% (inactive) | -6% (inactive) | 27% (inactive) | 68.8% (inactive) and -28.9% (inactive)
6 | c1ccc2c(c1)CNc1ccccc1-2 | 4% (inactive) | 58% (inactive) | 48% (inactive) | -10% (inactive) | 21% (inactive) | 42.7% (inactive) | 0% (inactive) | 66% (inactive) | 83.5% (active) | 6% (inactive) | 16% (inactive) | 7.4% (inactive) | 47% (inactive) | 60% (inactive) | 85.5% (active) | 3% (inactive) | 45% (inactive) | 92.1% (active)
7 | CC1C[C@]2(C)C(=O)Nc3ccccc3[C@@H]2Nc2ccccc21 (stereo not given in full) | 6% (inactive) | 36% (inactive) | 91.1% (active) | 10% (inactive) | 30% (inactive) | 93.8% (active) | 22% (inactive) | 14% (inactive) | 93.2% (active) | -6% (inactive) | 57% (inactive) | 89.5% (active) | 20% (inactive) | 73% (active) | 91.5% (active) | 16% (inactive) | 43% (inactive) | 89.2% (active)
8 | Cc1cc(C)[nH]c(=O)n1 | -2% (inactive) | 16% (inactive) | -22.4% (inactive) and 84.2% (active) | -1% (inactive) | 11% (inactive) | -16.4% (inactive) and 2.9% (inactive) | 2% (inactive) | 7% (inactive) | -9.15% (inactive) and 22.4% (inactive) | 6% (inactive) | 13% (inactive) | -18.1% (inactive) and 22.9% (inactive) | -4% (inactive) | -2% (inactive) | -2.25% (inactive) and 14.7% (inactive) | -2% (inactive) | 7% (inactive) | -14.6% (inactive) and 45.2% (inactive)
9 | OC1CC2CCCC(C1)C2 (stereo not given) | -2% (inactive) | 3% (inactive) | -17.8% (inactive) | 4% (inactive) | 1% (inactive) | 17.8% (inactive) | -2% (inactive) | 3% (inactive) | -12.2% (inactive) | -5% (inactive) | -3% (inactive) | 72.5% (active) | 0% (inactive) | -10% (inactive) | -18.6% (inactive) | -1% (inactive) | -2% (inactive) | -1.65% (inactive)
10 | CCN(C(=O)C(Cl)Cl)C(Cc1ccccc1)c1ccccc1 (stereo not given) | -1% (inactive) | 58% (inactive) | 91.5% (active) | -1% (inactive) | 61% (inactive) | 96.3% (active) | -1% (inactive) | 80% (active) | 93.8% (active) | -4% (inactive) | 74% (active) | 86.8% (active) | 10% (inactive) | 61% (inactive) | 86.8% (active) | 2% (inactive) | 72% (active) | 86% (active)
11 | CN1CCCc2cc(/C=C\c3ccnc4ccccc34)ccc21 | -2% (inactive) | 94% (active) | 96% (active) | -10% (inactive) | 97% (active) | 97.1% (active) | -10% (inactive) | 96% (active) | 98.3% (active) | -6% (inactive) | 94% (active) | 93% (active) | -7% (inactive) | 94% (active) | 96.8% (active) | -21% (inactive) | 96% (active) | 97.4% (active)
12 | COc1ccc(C2SC(N)=Nc3c2c(C)nn3C(=O)c2ccc(Cl)cc2)cc1OC (stereo not given) | 6% (inactive) | 11% (inactive) | -19.2% (inactive) | -10% (inactive) | -1% (inactive) | 14.5% (inactive) | -7% (inactive) | 0% (inactive) | 3.85% (inactive) | -21% (inactive) | 1% (inactive) | 64.5% (inactive) | -18% (inactive) | 15% (inactive) | 16.1% (inactive) | -8% (inactive) | -15% (inactive) | -26.6% (inactive)
13 | CCCCC(O)CC (stereo not given) | -6% (inactive) | 0% (inactive) | -10% (inactive) and 9.8% (inactive) | -8% (inactive) | -3% (inactive) | -42.2% (inactive) and 12.4% (inactive) | -2% (inactive) | 1% (inactive) | 11.6% (inactive) and 27.9% (inactive) | -3% (inactive) | -1% (inactive) | 4.65% (inactive) and 48.2% (inactive) | -6% (inactive) | 0% (inactive) | -5.95% (inactive) and 1.55% (inactive) | -4% (inactive) | 0% (inactive) | 0.4% (inactive) and -1.7% (inactive)
14 | CN(CCN1C(=O)c2cccc3cccc(c23)C1=O)CCN1C(=O)c2cccc3cccc(c23)C1=O | 97% (active) | 96% (active) | 98.5% (active) | 20% (inactive) | 97% (active) | 98.2% (active) | 69% (inactive) | 97% (active) | 97.2% (active) | 15% (inactive) | 90% (active) | 83.6% (active) | -2% (inactive) | 95% (active) | 96% (active) | 47% (inactive) | 97% (active) | 98.1% (active)
15 | Oc1ccc(N=Nc2ccccn2)c(O)c1 | -174% (inactive) and 98% (active) | 94% (active) and 98% (active) | 98.5% (active) and 88.8% (active) | -53% (inactive) and 99% (active) | 97% (active) and 99% (active) | 98.5% (active) and 90.5% (active) | -67% (inactive) and 19% (inactive) | 94% (active) and 97% (active) | 98.2% (active) and 91.2% (active) | -66% (inactive) and 42% (inactive) | 94% (active) and 98% (active) | 96% (active) and 86.2% (active) | -67% (inactive) and 42% (inactive) | 96% (active) | 97.5% (active) and 89.8% (active) | -127% (inactive) and 100% (active) | 95% (active) and 99% (active) | 98.4% (active) and 89% (active)
